# KCNQ2 block – KCNQ2 (rat) channel inhibition; CHO-K1 KCNQ2, FluxOR thallium flux, 20 min; hits give low values; B-score at 10 µM; 310,000 tested, 1.1% active; AID 2156;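 active means fluorescence ratio B-score at most minus 3 library SDs, with starting brightness B-score within 2 library SDs, cut at about -5.5 in these data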
# Target sequence (O88943 whole entry, looked up): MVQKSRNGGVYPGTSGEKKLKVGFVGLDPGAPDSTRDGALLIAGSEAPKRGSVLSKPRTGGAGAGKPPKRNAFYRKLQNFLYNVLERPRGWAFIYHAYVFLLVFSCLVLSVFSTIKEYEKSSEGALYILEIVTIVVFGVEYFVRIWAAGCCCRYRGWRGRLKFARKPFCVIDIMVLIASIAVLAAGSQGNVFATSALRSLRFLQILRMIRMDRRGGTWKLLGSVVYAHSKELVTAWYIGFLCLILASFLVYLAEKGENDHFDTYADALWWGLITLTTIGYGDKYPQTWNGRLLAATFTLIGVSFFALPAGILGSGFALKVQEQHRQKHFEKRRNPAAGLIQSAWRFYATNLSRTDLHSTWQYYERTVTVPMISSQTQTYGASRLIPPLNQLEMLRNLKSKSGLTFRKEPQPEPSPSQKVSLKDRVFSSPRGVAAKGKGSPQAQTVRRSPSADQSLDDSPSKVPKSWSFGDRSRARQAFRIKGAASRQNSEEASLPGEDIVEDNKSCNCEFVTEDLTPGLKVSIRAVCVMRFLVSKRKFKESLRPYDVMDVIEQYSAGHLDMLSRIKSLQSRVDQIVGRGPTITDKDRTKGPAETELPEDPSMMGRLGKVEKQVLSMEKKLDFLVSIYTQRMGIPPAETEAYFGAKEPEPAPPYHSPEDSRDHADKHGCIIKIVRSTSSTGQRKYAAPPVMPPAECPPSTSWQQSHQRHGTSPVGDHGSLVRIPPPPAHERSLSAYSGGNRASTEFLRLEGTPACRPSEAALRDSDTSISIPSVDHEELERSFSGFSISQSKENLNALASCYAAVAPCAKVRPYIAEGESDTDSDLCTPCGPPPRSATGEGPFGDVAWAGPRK
# KCNQ2 enhance – potentiators of rat KCNQ2 potassium channel; B-score at 10 µM; O88943; CHO-K1 KCNQ2, FluxOR thallium flux fluorescence; hits give high values; 310,000 tested, 0.54% active;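 active means fluorescence ratio B-score at least 3 SD of library B-scores, with initial fluorescence B-score within 3 of them, cut at about 5.3 in these data; same plate scores as AID 2156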;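 further: B-score of peak minus minimum over baseline fluorescence ratio after K+ and Tl+ stimulus; positive B-score means potentiation of KCNQ2 with more thallium influx and brighter signal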
# The depositor's hits bear a star; i = inactive; x = not tested or not shown. An excerpt weighted towards active compounds, which were near 1.6% of everything screened.
SMILES,KCNQ2 block,KCNQ2 enhance
OCCN1CCN(CCCN2c3ccccc3Sc3ccc(Cl)cc32)CC1,i,x
O=C(CSc1nnc(-c2ccncc2)n1Cc1ccccc1)NC1CCCc2ccccc21 (centres undefined),-5.8*,-5.8
CN(CCc1ccccc1)C(=O)c1cc(COc2cccc(C(F)(F)F)c2)on1,-5.5*,-5.5
O=C(CNC(=O)c1cccs1)Nc1ccncc1,i,x
CCC(C(=O)Nc1ccc2[nH]ncc2c1)c1ccccc1 (centres undefined),i,1.1
CCCCOC(=O)C[N+](C)(C)CCOC1CC2CCC1(C)C2(C)C (centres undefined),i,x
COc1ccc(CNC(=O)C/C(C)=N/NC(=O)c2ccccc2OC)cc1,i,1.3
CCN=C(NCC)SC1CC(=O)N(c2ccc(OC)cc2)C1=O (centres undefined),i,x
Cc1cccc2c(C(=O)O)cc(-c3cccnc3)nc12,i,0.01
Cc1ccc(OCCC(=O)N2CCN(c3ccc(O)cc3)CC2)cc1,i,0.55
CC(C)C(c1nnnn1C1CCCC1)N(C)C1CCCCC1 (centres undefined),i,1
Cc1c(NC(=O)CSCc2c(F)cccc2Cl)c(=O)n(-c2ccccc2)n1C,i,x
O=C(Nc1cccc(C(F)(F)F)c1)c1cccnc1N1CCN(c2ccccc2)CC1,-7*,-7
CCCNC(=O)c1onc(CS(=O)(=O)c2cccc(OC)c2)c1C(=O)NCCC,i,1
CCOC(=O)N1CCN(c2nc(N(c3ccccc3)c3ccccc3)nc(-n3ccnc3)n2)CC1,-6*,-6
O=C(OC1CCCCC1)c1ccc(NC(=O)c2ccco2)cc1,i,2.4
CC(C)CCNC(=O)CCc1nnc2ccc(N3CCC(C)CC3)nn12,i,1.2
Cc1onc(-c2ccccc2Cl)c1C(=O)Nc1ccccc1O,i,x
COc1ccc(/C=C(/C(=O)Nc2ccccc2C(=O)NC(C)C)c2ccccc2)cc1,-7.9*,-7.9
Clc1cc(Cl)cc(Nc2ncn[nH]2)c1,i,x
C=C(C)c1cccc(C(C)(C)NC(=O)Nc2nnc(C(C)C)s2)c1,-7.8*,-7.8
COc1coc(C(O)CN)cc1=O (centres undefined),i,0.73
O=C(NCCc1ccccc1)c1ccccc1Cl,i,x
Cc1ccc(C)c(N2CCN(C(=O)CN(C)S(=O)(=O)c3cnc[nH]3)CC2)c1,i,x
C/C(=N\NC(=O)CNc1cccc(C(F)(F)F)c1)c1ccc(Br)cc1,i,x
SMILES,KCNQ2 block,KCNQ2 enhance
COc1ccc([N+](=O)[O-])cc1NC(=O)CCSCCc1ccccn1,i,0.2
O=c1c2c3nc4ccccc4nc3n(/N=C/c3ccco3)c2ncn1CCC1=CCCCC1,-6.6*,-6.6
Cc1ccc(C2c3[nH]c4ccccc4c3C[C@H]3C(=O)N(c4ccccc4C(=O)NCCCN4CCOCC4)C(=O)N23)cc1 (some centres undefined),i,x
Cc1ccc2c(C)nc(SC(C(=O)c3ccccc3)c3ccccc3)nc2c1 (centres undefined),-6*,-6
CC1Cc2ccccc2N1C(=S)NC(=O)c1ccco1 (centres undefined),i,3.1
CN1c2ccccc2C(C)(C)C12C=Cc1cc(O)ccc1O2 (centres undefined),-7.1*,-7.1
COc1ccc(-c2nc(-c3ccccn3)ncc2S(C)(=O)=O)cc1,i,1.5
C=CCN1C(=O)[C@@H]2Cc3c([nH]c4ccccc34)C(c3cc(OC)c(OC)c(OC)c3)N2C1=S (some centres undefined),-6.1*,-6.1
Cc1ccc(C)c(N(CC(=O)NCc2ccco2)C(=O)CCC(=O)Nc2nccs2)c1,i,0.48
Cc1ccc(S(=O)(=O)N2CCN(Cc3ccco3)CC2)cc1C,i,x
CC(C)Cn1c(=O)c2c(nc3n2CC(C)CN3Cc2ccccc2)n(C)c1=O (centres undefined),i,x
CCCCOC(=O)c1ccc(NC(=S)NC(=O)c2c(Br)c(C)nn2C)cc1,i,9.6*
Cc1cc(-c2ccc(S(=O)(=O)N(C)c3ccc(C)c(C)c3)s2)on1,-6.7*,-6.7
Cc1ccc(C)c(CSC2=NCCN2S(=O)(=O)c2ccccc2)c1,-6.3*,-6.3
O=C(c1cc([N+](=O)[O-])ccc1Cl)N1CCN(c2ccc(F)cc2)CC1,i,0.24
CCOc1ccccc1Nc1cc(C)c2cccc(C)c2n1,-5.8*,-5.8
O=C(NCc1ccco1)c1ccc(COc2ccccc2[N+](=O)[O-])o1,i,1.1
CCC(=O)Nc1ccc(N2CCCCC2)c(C(=O)Nc2ccc(OC)cc2)c1,i,1.3
CCC(C)(C)NC(=O)C(c1ccccn1)N(C(=O)c1csnn1)c1ccc(C)cc1 (centres undefined),i,0.92
CCc1nc2sc3c(c2c(=S)[nH]1)CC(C)(C)OC3,i,1.3
N#CCSCC(=O)Nc1ccc(Cl)cc1,i,0.01
COCCOc1ccc(C(F)(F)F)cc1NC(=O)c1ccc(C)cc1,i,x
OCCN1CCN(CC(O)COc2ccc(Cl)cc2)CC1 (centres undefined),i,0.32
CN1C(=O)CSC1=NC12CC3CC(CC(C3)C1)C2,i,x
CCc1cc(C(=O)OC)c(NC(=O)CN2CCN(C(=O)c3ccco3)CC2)s1,i,1.6
SMILES,KCNQ2 block,KCNQ2 enhance
CCN1CCN(S(=O)(=O)c2cc(OCC(=O)NC3CCCCC3)c(C)cc2Cl)CC1,i,11*
CN1/C(=C\C=C(/C#N)C(=O)Nc2ccc(Cl)cc2)C(C)(C)c2ccccc21,i,x
O=C(/C=C/c1ccccc1)C1C(=O)c2ccccc2C1=O,i,5.8*
O=C(C(Cc1ccccc1)n1cccc1)N1CCN(Cc2ccccc2)CC1 (centres undefined),i,x
CCOC(=O)c1cc2c(=O)n3ccccc3nc2n(CCOC)c1=NC(=O)C(C)(C)C,i,9.7*
CCOc1ccc2nc(/N=C/c3c(C)[nH]n(-c4ccccc4)c3=O)sc2c1,i,20*
COc1ccc(NC(=O)C2CCCN(C(=O)Nc3ccc(F)cc3)C2)cc1OC (centres undefined),i,x
Clc1ccc(-c2csc3ncnc(Cl)c23)cc1,i,0.92
O=C(Nc1ccccc1N1CCCCC1)C1CCN(S(=O)(=O)c2cccc(C(F)(F)F)c2)CC1,-6.9*,-6.9
FC(F)(F)c1cnc(Oc2ccc(-c3nnco3)cc2)c(Cl)c1,i,x
CC1CCC(NC(=O)C(Cc2ccccc2)n2cccc2)CC1 (centres undefined),-5.8*,-5.8
OCC1CCCN(Cc2cn(Cc3ccccc3)nc2-c2cc3ccccc3o2)C1 (centres undefined),i,x
Nn1c(SCC(=O)Nc2ccc3c(c2)OCCO3)nnc(CCC(=O)O)c1=O,i,1.2
COc1ccc(CNC(=O)C2CCCN(S(=O)(=O)c3ccccc3)C2)cc1 (centres undefined),i,x
COc1ccc(-n2cc(-c3ccccc3)c3c(NN4CCOCC4)ncnc32)cc1,-5.6*,-5.6
CCOC(=O)c1cccc(NC(=O)c2ccc(NC(=O)C3CCCO3)cc2)c1 (centres undefined),i,1.6
COc1ccccc1/C=C/C(=O)NC(=S)NCC1CCCO1 (centres undefined),-7.1*,-7.1
O=C(NC1CCN(C(=O)c2cccc([N+](=O)[O-])c2)CC1)c1ccccc1,i,0.49

# Assay outcomes (PubChem BioAssay)
